Screens (PubChem BioAssay)
Most compounds without a hit are left out; they make up all but 0.5% or so of the library.
E coli growth-1: inhibitors of Escherichia coli growth | OD600, 23 h; hits give low values | OD600 absorbance (no concentration beside the values) | hit rate 0.21% among 330,000 | AID 1053175;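 active = OD600 absorbance below the run mean of sample wells minus 3.6 SD, in any replicate, cut at about 0.56 in these data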
E coli growth-2: reduces bacterial viability in AddAB counter-screen | E. coli V3065 growth, OD600 absorbance, 18 h | inhibition, % at 11.9 µM | hit rate 0.27% among 330,000;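 active = inhibition above the campaign's mean inhibition across all tested compounds plus 3 SD, cut at about 9.9% in these data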;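 also: uninfected addAB+ strain grown without phage in ampicillin broth; 0% = DMSO wells and 100% = ciprofloxacin 0.95 µg/ml wells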
AddAB inh: less growth of phage-infected E. coli with AddAB. E. coli expressing H. pylori AddAB, absorbance growth. inhibition, % at 11.9 µM. hit rate 0.29% among 330,000; in the data active = inhibition above about 12%;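 also: 0% = vehicle wells of infected cells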
Tat transport: E. coli Tat transport inhibition; E. coli MC4100 TorA-mCherry Tat export, fluorescence; inhibition, % at 10 µM; hit rate 0.036% among 340,000; AID 488895;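 active = mean replicate inhibition at least 50% and at least half of replicates individually reaching 50%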;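 also: exported cargo escapes ClpAP degradation while cytoplasmic cargo is degraded and loses fluorescence; 0% = median of neutral control wells and 100% = median of NaSCN control wells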
phage Ecoli inh: E. coli growth loss with phage present; growth absorbance; inhibition, % at 11.9 µM; hit rate 0.26% among 360,000; in the data active = inhibition above about 11%
AddAB conf: confirmation screen: growth loss of phage-infected E. coli expressing H. pylori AddAB; shares compounds with AddAB inh; E. coli V3065 expressing H. pylori AddAB, T4 phage, OD; T4 phage with gene 2 nonsense mutations; inhibition, % at 11.9 µM; hit rate 64% among 880; AID 488942;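 active = mean inhibition above a set limit taken from the earlier primary screen, cut at about 13% in these data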;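 also: higher means less bacterial growth since AddAB block lets phage replicate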
RecBCD counter: counter-screen: growth loss of RecBCD+ E. coli with mutant T4 phage; hit rate 73% among 880; E. coli V66 + mutant T4 phage, OD growth; inhibition, % at 11.9 µM; shares compounds with AddAB inh; AID 488955;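 active = mean inhibition above the mean of solvent-only control wells plus 3 SD, cut at about 4% in these data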;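 also: optical density read after an 18 h incubation at 37 °C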
bact viab count: counter-screen: bacterial growth inhibition. shares compounds with AddAB inh. bacterial viability, absorbance (AddAB counterscreen). hit rate 35% among 880. inhibition, % at 11.9 µM; in the data active = inhibition above about 25%
RecBCD conf: confirmation: growth loss of phage-infected RecBCD+ E. coli (RecBCD inhibitor screen) | inhibition, % at 11.9 µM | E. coli V66 + T4 2- phage, growth OD | hit rate 45% among 890 | shares compounds with phage Ecoli inh;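 active = mean inhibition over triplicates exceeding the hit threshold derived in the original primary screen, cut at about 11% in these data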
Ecoli viability: bacterial viability inhibition counter-screen for RecBCD. hit rate 29% among 890. shares compounds with phage Ecoli inh. inhibition, % at 11.9 µM. E. coli viability, absorbance (OD) growth. AID 651983; in the data active = inhibition above about 20%;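 also: E. coli strain V66 grown with compound alone and no phage infection; 0% = bacteria with DMSO vehicle only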
AddAB phage OD: growth loss of phage-infected AddAB E. coli, RecBCD counter-screen; shares compounds with phage Ecoli inh; E. coli expressing H. pylori AddAB + T4 phage, OD growth; gene 2 mutant T4, recBCD-deleted host; inhibition, % at 11.9 µM; hit rate 45% among 890; AID 651984;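 active = mean inhibition above the solvent-only control wells' mean plus 3 SD, cut at about 22% in these data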;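 also: higher means less bacterial growth from phage killing when AddAB is blocked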
An asterisk follows results filed as active; i = inactive; · = not tested or not shown; + = active, no number.

SMILES | E coli growth-1 | E coli growth-2 | AddAB inh | Tat transport | phage Ecoli inh | others
COC(=O)C1=C(c2ccc(Cl)c(C(F)(F)F)c2)CC2CCC1N2C(=O)NCCO (stereo not drawn) | 0.7 | · | · | · | ·
CNc1ccc2oc(CC3O[C@@]4(CCC3C)OC(C(C)C(=O)c3ccc[nH]3)C(C)CC4C)nc2c1C(=O)O (stereo partly drawn) | 0.69 | · | · | · | ·
COC(=O)C1=C(c2cc3ccccc3s2)CC2CCC1N2C(=O)N1CCOCC1 (stereo not drawn) | 0.72 | · | · | · | ·
c1ccc2c(c1)[nH]c1cnccc12 | 0.63 | 3 | 4 | 8 | 4
CCN1/C(=C/C=C/C2=[N+](CC)c3ccccc3C2(C)C)C(C)(C)c2ccccc21 | · | · | · | · | 25* | RecBCD conf=18*;Ecoli viability=21*;AddAB phage OD=43*
Oc1ccc(Cl)c(Cl)c1Cl | 0.52* | -1 | 0 | -3 | 3
CN(C)C(=S)SSC(=S)N(C)C | 0.49* | -1 | 0 | 12 | 5
COc1cc(C=C[N+](=O)[O-])ccc1O | 0.54 | · | · | · | ·
CCN1/C(=C\C=C\C2=[N+](CC)c3ccccc3C2(C)C)C(C)(C)c2ccccc21 | 0.53* | 30* | 35* | i | · | AddAB conf=51*;RecBCD counter=23*;bact viab count=46*
COC(=O)C1=C(c2ccc(OC)c(OC)c2)CC2CCC1N2C(=O)NC(C)C (stereo not drawn) | 0.71 | · | · | · | ·
O=c1[nH]c(=O)n(-c2ccc(Cl)cc2)c(O)c1C=Nc1ccc(S(=O)(=O)Nc2nccs2)cc1 | · | 3 | 9 | 5 | 12* | RecBCD conf=6;Ecoli viability=4;AddAB phage OD=25*
COc1cc2c3c(c1OC)Oc1ccc(cc1)CC1c4c(cc(OC)c(OC)c4Oc4ccc(cc4)CC3N(C)CC2)CCN1C (stereo not drawn) | 0.69 | · | · | · | ·
COCCNC(=O)Cn1cc(C(=O)c2ccccc2F)c2ccccc21 | 0.65 | -1 | -2 | -1 | 44* | RecBCD conf=-2;Ecoli viability=-2;AddAB phage OD=-3
CN(C)C1C(=O)C(C(N)=O)=C(O)C2(O)C(=O)C3=C(O)c4c(O)cccc4C(C)(O)C3CC12 (stereo not drawn) | · | 94* | 85* | 147* | · | AddAB conf=94*;RecBCD counter=93*;bact viab count=92*
Cc1ccccc1[N+](=O)[O-] | 0.68 | -4 | 0 | 6 | 2
CN(C)c1ccc(C=Cc2cc[n+](C)c3ccccc23)cc1 | 0.39* | · | · | · | ·
Oc1c(Br)c(Br)c(Br)c(Br)c1Br | · | 15* | 18* | -2 | · | AddAB conf=22*;RecBCD counter=20*;bact viab count=21
C[C@]12CCC(OS(=O)(=O)O)CC1=CCC1C2CC[C@]2(C)C(=O)CCC12 (stereo partly drawn) | 0.72 | · | · | · | ·
COC(=O)C1=C(c2cc3ccccc3o2)CC2CCC1N2C(=O)NCc1ccco1 (stereo not drawn) | 0.68 | · | · | · | ·
COC12C(COC(N)=O)C3=C(C(=O)C(C)=C(N)C3=O)N1CC1C2N1C (stereo not drawn) | 0.053* | 99* | 94* | 80* | 82* | AddAB conf=98*;RecBCD counter=89*;bact viab count=99*;RecBCD conf=94*;Ecoli viability=94*;AddAB phage OD=96*
O=C(O)C1CC1C(NP(=O)(c1ccccc1)c1ccccc1)c1ccccc1 (stereo not drawn) | 0.69 | · | · | · | ·
CCCCCCCCCCCCCCCC[N+](C)(C)C | 0.069* | 2 | -1 | 32 | 1
CNS(=O)(=O)c1ccc(N=Cc2c(O)n(-c3ccc(C)cc3)c(=O)[nH]c2=O)cc1 | 0.7 | 1 | 1 | -7 | 0
Cc1cc(O)ccc1Cl | · | · | · | · | 2
CN(C)[C@@H]1C(=O)C(C(N)=O)=C(O)[C@@]2(O)C(=O)C3=C(O)c4c(O)cccc4[C@@](C)(O)C3C[C@@H]12 (stereo partly drawn) | · | 100* | 94* | 147* | 102* | AddAB conf=101*;RecBCD counter=101*;bact viab count=101*;RecBCD conf=101*;Ecoli viability=102*;AddAB phage OD=101*
SMILES | E coli growth-1 | E coli growth-2 | AddAB inh | Tat transport | phage Ecoli inh | others
CCCCCCC[n+]1ccc(-c2cc[n+](CCCCCCC)cc2)cc1 | 0.54 | 25* | 31* | -3 | 19* | AddAB conf=6;RecBCD counter=19*;bact viab count=10;RecBCD conf=9;Ecoli viability=13;AddAB phage OD=5
CC(C(O)c1ccccc1)N(C)C(=O)Cc1ccccc1 (stereo not drawn) | 0.67 | · | · | · | ·
Nc1cc(Cl)c2nonc2c1[N+](=O)[O-] | 0.44* | 7 | 6 | -21 | 7
c1ccc2c[n+](CCCCCCCCCC[n+]3ccc4ccccc4c3)ccc2c1 | · | · | · | · | 8
COC(=O)C1=C(c2ccc(S(C)(=O)=O)cc2)CC2CCC1N2C(=O)N1CCOCC1 (stereo not drawn) | 0.7 | · | · | · | ·
Cc1c(C(=O)c2cccc3ccccc23)c2cccc3c2n1C(CN1CCOCC1)CO3 (stereo not drawn) | 0.72 | · | · | · | ·
CCCNC1=C(C)C(=O)C2=C(C1=O)C(COC(N)=O)[C@]1(OC)C3NC3CN21 (stereo partly drawn) | 0.13* | 46* | 44* | 9 | 23* | AddAB conf=98*;RecBCD counter=45*;bact viab count=82*
COC(=O)C1=COC(C)C2CN3CCC4(C(=O)Nc5ccccc54)C3CC12 (stereo not drawn) | 0.74 | -2 | 1 | 3 | 11* | RecBCD conf=-2;Ecoli viability=0;AddAB phage OD=2
CN(C)C1C(=O)C(C(N)=O)=C(O)C2(O)C(=O)C3=C(O)c4c(O)cccc4C(C)(O)C3C(O)C12 (stereo not drawn) | 0.064* | -3 | -2 | 138* | 99* | RecBCD conf=102*;Ecoli viability=104*;AddAB phage OD=102*
CN1C(=O)NC(=O)/C(=C/c2ccc([N+](=O)[O-])o2)C1=O | 0.3* | 2 | 3 | · | 2
COC(=O)C1=C(c2cccc(OC)c2OC)CC2CCC1N2C(=O)NCc1ccc(F)cc1 (stereo not drawn) | 0.68 | · | · | · | ·
O=c1[nH]sc2cc(F)ccc12 | 0.49* | · | · | -20 | -1
O=C(Cn1cc(C(=O)c2ccccc2F)c2ccccc21)NCc1ccco1 | 0.66 | 3 | 2 | -4 | 0
COC(=O)C1=C(c2ccc(F)cc2F)CC2CCC1N2C (stereo not drawn) | 0.64 | · | · | · | ·
O=C1C=CC(=O)C2C1C1(Cl)C(Cl)=C(Cl)C2(Cl)C1(Cl)Cl (stereo not drawn) | 0.51* | · | · | -7 | 6
COC(=O)C1=C(c2ccc(F)cc2OCc2ccccc2)CC2CCC1N2C(=O)NCc1ccc2c(c1)OCO2 (stereo not drawn) | 0.72 | · | · | · | ·
